Reference: PubChem BioAssay AID1159580 (chemical genetic matrix, 2015)
About 2,000 (36%) of roughly 5,500 compounds were called active. Inconclusive results (about 18%) are left out. Cut-off read from the data, not from the text of the source: active = normalized growth mostly below about 0.91 (no sharp cut-off); inconclusive = no clear call, values can overlap the other calls; inactive = mostly above about 0.92. This is one part of the list.

Assay: chemical genetic growth profiling, strain panel (AID 1159580);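 note: tested at 20 µM; growth read once vehicle control cultures reached saturation at 30 °C; 1 = growth at the plate median or of vehicle wells; lower values mean less growth of the strain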
Details: growth OD

Measured: normalized growth

C1CNCCN1
inactive: S. cerevisiae deletion strains, locus YJR066W, strain TOR1, active compounds read low 0.957 | S. cerevisiae deletion strains, locus YJR075W, strain HOC1, active compounds read low 1.02 | S. cerevisiae deletion strains, locus YKL009W, strain mrt4, active compounds read low 0.989 | S. cerevisiae deletion strains, locus YKL068W, active compounds read low 0.999 | S. cerevisiae deletion strains, locus YKL085W, strain MDH1 (second series), active compounds read low 1.01 | S. cerevisiae deletion strains, locus YKL085W, strain MDH1, active compounds read low 1.01 | S. cerevisiae deletion strains, locus YKL160W, strain elf1, active compounds read low 1.02 | S. cerevisiae deletion strains, locus YKL190W, strain CNB1, active compounds read low 1 | S. cerevisiae deletion strains, locus YKR001C, strain vps1, active compounds read low 1 | S. cerevisiae deletion strains, locus YKR026C, strain gcn3, active compounds read low 1.01 | S. cerevisiae deletion strains, locus YKR091W, strain srl3, active compounds read low 1.01 | S. cerevisiae deletion strains, locus YLL001W, strain dnm1, active compounds read low 1.02 | S. cerevisiae deletion strains, locus YLL026W, active compounds read low 1.01 | S. cerevisiae deletion strains, locus YLL041C, strain sdh2, active compounds read low 1.02 | S. cerevisiae deletion strains, locus YLR027C, strain aat2, active compounds read low 1.01 | S. cerevisiae deletion strains, locus YLR039C, strain RIC1, active compounds read low 1.01 | S. cerevisiae deletion strains, locus YLR058C, strain SHM2, active compounds read low 1.01 | S. cerevisiae deletion strains, locus YLR102C, strain apc9, active compounds read low 0.994 | S. cerevisiae deletion strains, locus YLR113W, strain HOG1, active compounds read low 1.02 | S. cerevisiae deletion strains, locus YLR221C, strain rsa3, active compounds read low 1.01 | S. cerevisiae deletion strains, locus YLR258W, strain gsy2, active compounds read low 1.01 | S. cerevisiae deletion strains, locus YLR262C, strain YPT6 (second series), active compounds read low 1.03 | S. cerevisiae deletion strains, locus YLR262C, strain YPT6, active compounds read low 1.02 | S. cerevisiae deletion strains, locus YLR268W, strain sec22, active compounds read low 0.987 | S. cerevisiae deletion strains, locus YLR320W, strain mms22, active compounds read low 1.02 | S. cerevisiae deletion strains, locus YLR330W, strain CHS5, active compounds read low 1.01 | S. cerevisiae deletion strains, locus YLR342W, strain FKS1 (second series), active compounds read low 1.02 | S. cerevisiae deletion strains, locus YLR342W, strain FKS1, active compounds read low 1.02 | S. cerevisiae deletion strains, locus YLR357W, strain rsc2, active compounds read low 1.02 | S. cerevisiae deletion strains, locus YLR370C, strain arc18, active compounds read low 1.02 | S. cerevisiae deletion strains, locus YLR371W, strain rom2, active compounds read low 0.997 | S. cerevisiae deletion strains, locus YLR384C, strain iki3, active compounds read low 1.01 | S. cerevisiae deletion strains, locus YLR418C, strain cdc73, active compounds read low 0.994 | S. cerevisiae deletion strains, locus YML016C, strain PPZ1, active compounds read low 1.02 | S. cerevisiae deletion strains, locus YML032C, strain rad52, active compounds read low 0.989 | S. cerevisiae deletion strains, locus YML120C, strain ndi1, active compounds read low 1 | S. cerevisiae deletion strains, locus YML124C, strain tub3, active compounds read low 0.999 | S. cerevisiae deletion strains, locus YMR058W, strain fet3, active compounds read low 1.02 | S. cerevisiae deletion strains, locus YMR078C, strain ctf18, active compounds read low 1 | S. cerevisiae deletion strains, locus YMR125W, strain sto1, active compounds read low 1.03 | S. cerevisiae deletion strains, locus YMR129W, active compounds read low 1.01 | S. cerevisiae deletion strains, locus YMR205C, strain PFK2, active compounds read low 1.03 | S. cerevisiae deletion strains, locus YMR223W, strain ubp8, active compounds read low 0.987 | S. cerevisiae deletion strains, locus YMR231W, strain pep5, active compounds read low 1.02 | S. cerevisiae deletion strains, locus YMR263W, strain SAP30, active compounds read low 1.01 | S. cerevisiae deletion strains, locus YMR307W, strain GAS1, active compounds read low 1.04 | S. cerevisiae deletion strains, locus YNL067W, strain RPL9B, active compounds read low 1.02 | S. cerevisiae deletion strains, locus YNL071W, strain lat1, active compounds read low 1.01 | S. cerevisiae deletion strains, locus YNL128W, strain TEP1, active compounds read low 1.01 | S. cerevisiae deletion strains, locus YNL153C, strain GIM3, active compounds read low 1.02 | S. cerevisiae deletion strains, locus YNL183C, strain NPR1, active compounds read low 0.975 | S. cerevisiae deletion strains, locus YNL209W, strain ssb2, active compounds read low 1.02 | S. cerevisiae deletion strains, locus YNL233W, strain BNI4, active compounds read low 1.01 | S. cerevisiae deletion strains, locus YNL248C, strain rpa49, active compounds read low 1.01 | S. cerevisiae deletion strains, locus YNL250W, strain rad50, active compounds read low 0.993 | S. cerevisiae deletion strains, locus YNL271C, strain bni1, active compounds read low 1 | S. cerevisiae deletion strains, locus YNL298W, strain CLA4, active compounds read low 0.985 | S. cerevisiae deletion strains, locus YNL307C, strain MCK1, active compounds read low 0.996 | S. cerevisiae deletion strains, locus YNL322C, strain KRE1 (second series), active compounds read low 1.02 | S. cerevisiae deletion strains, locus YNL322C, strain KRE1, active compounds read low 1.01 | S. cerevisiae deletion strains, locus YNR049C, strain mso1, active compounds read low 1.01 | S. cerevisiae deletion strains, locus YNR052C, strain pop2, active compounds read low 1.01 | S. cerevisiae deletion strains, locus YOL006C, strain TOP1, active compounds read low 1.06 | S. cerevisiae deletion strains, locus YOL012C, strain htz1 1.02 | S. cerevisiae deletion strains, locus YOL147C, strain pex11, active compounds read low 0.985 | S. cerevisiae deletion strains, locus YOR001W, strain rrp6, active compounds read low 1.01 | S. cerevisiae deletion strains, locus YOR061W, strain CKA2, active compounds read low 1.01 | S. cerevisiae deletion strains, locus YOR069W, strain VPS5, active compounds read low 1 | S. cerevisiae deletion strains, locus YOR070C, strain gyp1, active compounds read low 1.03 | S. cerevisiae deletion strains, locus YOR080W, strain dia2, active compounds read low 1.02 | S. cerevisiae deletion strains, locus YOR083W, strain WHI5, active compounds read low 1.02 | S. cerevisiae deletion strains, locus YOR106W, strain vam3, active compounds read low 1.02 | S. cerevisiae deletion strains, locus YOR136W, strain idh2, active compounds read low 0.99 | S. cerevisiae deletion strains, locus YOR144C, strain elg1, active compounds read low 1 | S. cerevisiae deletion strains, locus YOR184W, strain ser1, active compounds read low 0.981 | S. cerevisiae deletion strains, locus YOR231W, strain MKK1, active compounds read low 1.01 | S. cerevisiae deletion strains, locus YOR265W, strain rbl2, active compounds read low 1.01 | S. cerevisiae deletion strains, locus YOR270C, strain vph1, active compounds read low 1.01 | S. cerevisiae deletion strains, locus YOR290C, strain snf2, active compounds read low 0.996 | S. cerevisiae deletion strains, locus YOR316C, strain cot1, active compounds read low 0.997 | S. cerevisiae deletion strains, locus YPL051W, strain arl3, active compounds read low 1.01 | S. cerevisiae deletion strains, locus YPL055C, strain LGE1, active compounds read low 1.03 | S. cerevisiae deletion strains, locus YPL078C, strain atp4, active compounds read low 1.01 | S. cerevisiae deletion strains, locus YPL106C, strain sse1, active compounds read low 1.01 | S. cerevisiae deletion strains, locus YPL240C, strain hsp82, active compounds read low 1.03 | S. cerevisiae deletion strains, locus YPL256C, strain CLN2, active compounds read low 0.996 | S. cerevisiae deletion strains, locus YPR119W, strain clb2, active compounds read low 0.985 | S. cerevisiae deletion strains, locus YPR141C, strain kar3, active compounds read low 0.992 | S. cerevisiae deletion strains, locus YPR163C, strain tif3, active compounds read low 0.997 | S. cerevisiae deletion strains, locus YPR167C, strain met16, active compounds read low 0.985 | S. cerevisiae deletion strains, strain wtn01, active compounds read low 0.993 | S. cerevisiae strains, strain wild type, active compounds read low 0.999
